Reference: PubChem BioAssay AID743150 (Broad Institute, 2013)
Potency and affinity values are given separately. Calls of active or inactive are those of the source. No rule for the calls is given here.

Assay: OVCAR4 cell viability loss – plate reader, dry powder, SA11, cytotoxicity control for PAX8 inhibitor project, dose response (AID 743150)
Conditions: series mostly up to 35 µM; activity change, negative = cytotoxicity: at the top concentration

| SMILES | activity change, negative = cytotoxicity |
| --- | --- |
| COc1cccc(C#Cc2ccc([C@@H]3[C@@H](C#N)N(C(=O)C4CCCCC4)[C@H]3CO)cc2)c1 | -0.859% (inactive) |
| CC1(C)CC(=O)c2sc(NC(=O)CCS(=O)(=O)c3ccccc3)nc2C1 | -33.8% [at 50 µM] (inactive) |
| O=C(Nc1ccc(OCC(F)(F)C(F)F)c(C(F)(F)F)c1)c1ccccc1O | -26.7% [at 50 µM] (inactive) |
| C[C@H](CO)N1C[C@H](C)[C@H](CN(C)C(=O)Nc2ccc(-c3cccs3)cc2)OCc2cnnn2CCCC1=O | 50.2% (inactive) |
| C[C@H](CO)N1C[C@H](C)[C@@H](CN(C)S(=O)(=O)c2ccc(-c3ccccc3)cc2)OCc2cn(nn2)CCCC1=O | 16.7% (inactive) |
| N#C[C@@H]1[C@@H](c2ccc(C3=CCCCC3)cc2)[C@@H](CO)N1C(=O)NC1CCCCC1 | 6.62% (inactive) |
| C[C@H](CO)N1C[C@H](C)[C@@H](CN(C)Cc2ccc(C(F)(F)F)cc2)Oc2ccc(NS(=O)(=O)c3ccccc3)cc2CC1=O | 4.05% (inactive) |
| COc1cccc(C#Cc2ccc([C@@H]3[C@@H](C#N)N(C(=O)C4CCCCC4)[C@@H]3CO)cc2)c1 | -5.64% (inactive) |
| CC(=O)N1CCOc2ccc(S(=O)(=O)N3CCN(c4cccc(C(F)(F)F)c4)CC3)cc21 | -18% [at 50 µM] (inactive) |
| CCc1ccc(/C=C2\SC(=S)N(CCCC(=O)N(CCO)c3ccccc3)C2=O)cc1 | -71.7% [at 50 µM] (inactive) |
| N#C[C@H]1[C@@H](c2ccc(C#CC3CCCCC3)cc2)[C@@H](CO)N1S(=O)(=O)c1ccccc1 | -2.06% (inactive) |
| COc1cccc(C#Cc2ccc([C@@H]3[C@@H](C#N)N(C(=O)C4CCCC4)[C@@H]3CO)cc2)c1 | 17.6% (inactive) |
| C[C@H]1CN([C@@H](C)CO)C(=O)CCCn2nncc2CO[C@@H]1CN(C)C(=O)Nc1ccc(-c2cccs2)cc1 | 32.7% (inactive) |
| C[C@@H]1CN([C@H](C)CO)C(=O)CCCn2cc(nn2)CO[C@H]1CN(C)C(=O)Nc1ccc(-c2cccs2)cc1 | 22.7% (inactive) |
| C[C@@H]1CN([C@@H](C)CO)S(=O)(=O)c2ccc(C#C[C@@H](C)O)cc2O[C@H]1CN(C)Cc1ccc(-c2ccccc2)cc1 | 16.7% (inactive) |
| N#C[C@@H]1[C@@H](c2ccc(-c3ccccc3F)cc2)[C@@H](CO)N1C(=O)C1CCC1 | 3.27% (inactive) |

| SMILES | activity change, negative = cytotoxicity |
| --- | --- |
| CCCC#Cc1ccc([C@@H]2[C@@H](C#N)N(C(=O)C3CCCCC3)[C@H]2CO)cc1 | 7.79% (inactive) |
| CCCC#Cc1ccc([C@@H]2[C@H](C#N)N(S(=O)(=O)c3cccc(F)c3)[C@H]2CO)cc1 | -6.39% (inactive) |
| CCCC#Cc1ccc([C@@H]2[C@@H](C#N)N(S(=O)(=O)c3cccc(F)c3)[C@H]2CO)cc1 | 8.16% (inactive) |
| O=C1/C(=C/c2ccccc2F)SC(=S)N1CC(=O)N1CCCCC1c1cccnc1 (stereo unspecified) | 11% [at 50 µM] (inactive) |
| Cc1ccc(S(=O)(=O)Nc2ccc3c(c2)nc(CCN2CCCC2)n3C)cc1 | -9.44% [at 50 µM] (inactive) |
| C[C@H](CO)N1C[C@H](C)[C@@H](CN(C)Cc2ccc(-c3ccccc3)cc2)Oc2ccc(NC(=O)C3CC3)cc2CC1=O | 21.6% (inactive) |
| C[C@H](CO)N1C[C@H](C)[C@@H](CN(C)S(=O)(=O)c2ccc(Cl)cc2)OCCCC[C@H](C)Oc2ccc(NS(=O)(=O)c3ccccc3)cc2C1=O | -9.96% (inactive) |
| CCSCCc1nnc(NC(=O)Nc2cccc(C(F)(F)F)c2)s1 | 5.07% [at 50 µM] (inactive) |
| COc1cccc(C#Cc2ccc([C@@H]3[C@H](C#N)N(C(=O)c4ccccn4)[C@H]3CO)cc2)c1 | 11.8% (inactive) |
| N#C[C@H]1[C@H](c2ccc(C#CC3CCCC3)cc2)[C@@H](CO)N1C(=O)Nc1ccc(F)cc1 | -23.7% (inactive) |
| COc1ccccc1C#Cc1ccc([C@H]2[C@@H](CO)N(C(=O)C3CCCC3)[C@H]2C#N)cc1 | -21.2% (inactive) |
| N#C[C@@H]1[C@@H](c2ccc(-c3cccc(F)c3)cc2)[C@H](CO)N1C(=O)NC1CCCC1 | 7.32% (inactive) |
| O=C(C[C@H]1CC[C@H]2[C@@H](COC[C@@H](O)CN2S(=O)(=O)c2cccc(Cl)c2)O1)Nc1ccc(-c2ccccc2)cc1 | -2.05% (inactive) |
| O=C(NCCc1ccccc1)c1ccc2c(c1)OCCCO2 | -11.5% [at 50 µM] (inactive) |
| COc1cccc(C#Cc2ccc([C@H]3[C@@H](C#N)N(C(=O)c4ccccn4)[C@@H]3CO)cc2)c1 | 28.9% (inactive) |
